Compound activity as filed in PubChem.
CYP2C9 inhib: inhibitors of human CYP2C9. 96,000 compounds, 20% hits. CYP2C9 Supersomes, luciferin-H conversion, luminescence. inhibition, % at 5 µM;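 active means blocking of liver enzyme CYP2C9 beyond about 50% at 5 µM, limit read from the data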
sEH inh: inhibitors of human soluble epoxide hydrolase. 91,000 compounds, 0.34% hits. recombinant human sEH enzymatic activity assay. inhibition, % at 2 µM. P34913; in the data active means inhibition above about 80%
Target sequence (P34913 whole entry, looked up): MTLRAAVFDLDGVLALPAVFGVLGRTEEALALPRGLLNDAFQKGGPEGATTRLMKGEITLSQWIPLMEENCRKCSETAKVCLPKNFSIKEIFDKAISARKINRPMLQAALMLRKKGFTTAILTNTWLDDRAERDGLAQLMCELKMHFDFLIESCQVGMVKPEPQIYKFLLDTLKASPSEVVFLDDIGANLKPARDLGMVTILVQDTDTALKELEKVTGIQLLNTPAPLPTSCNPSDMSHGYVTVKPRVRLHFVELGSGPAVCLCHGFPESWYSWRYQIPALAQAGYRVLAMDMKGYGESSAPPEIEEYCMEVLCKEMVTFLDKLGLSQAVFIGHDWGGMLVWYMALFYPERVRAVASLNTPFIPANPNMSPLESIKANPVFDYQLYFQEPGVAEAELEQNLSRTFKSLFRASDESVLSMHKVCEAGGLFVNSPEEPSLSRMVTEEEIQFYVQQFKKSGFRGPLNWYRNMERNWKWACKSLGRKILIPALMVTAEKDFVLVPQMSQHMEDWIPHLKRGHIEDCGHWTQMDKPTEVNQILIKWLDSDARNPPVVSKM
sEH act: soluble epoxide hydrolase (human) activation | activation, % at 2 µM | purified human sEH enzymatic activity, activator screen | 91,000 compounds, 0.04% hits | AID 717; in the data active means activation above about 37%
CYP2C9 act: increases human cytochrome P450 2C9 activity. recombinant CYP2C9, luciferin-H conversion, luminescence; active compounds read high; factor 1 = untreated enzyme, 0 = blocked. 96,000 compounds, 1.4% hits. activation factor at 5 µM;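 active means activation factor of 2 or more for CYP2C9 at a 5 µM dose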;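 further: 0 = sulfaphenazole-blocked wells and 1 = vehicle-only wells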
CYP2C19 inh: human CYP2C19 inhibition | P33261 | CYP2C19 Supersomes, luciferin-H EGE luminescence, 30 min | inhibition, % at 5 µM | 96,000 compounds, 21% hits | AID 778;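 active means CYP2C19 inhibition above a set limit at 5 µM in the primary screen, cut at about 50% in these data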;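 further: plate controls were negative control wells for no effect and 2.5 mM tranylcypromine positive control for full effect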
CYP2C19 activ: cytochrome P450 2C19 (human) activation; recombinant CYP2C19, luciferin-H EGE luminescence; active compounds read high; 0 = fully inhibited enzyme, 1 = untreated enzyme; 96,000 tested, under 10 active; AID 1025; activation factor at 5 µM;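 active means activation factor of at least 2 at 5 µM in the primary screen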;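 further: 0 = wells with 2.5 mM tranylcypromine and 1 = vehicle-only wells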
Numbers without * were called inactive. Compounds with a hit are over-represented: about 27% of the library has one in this group of screens.

Screening COc1ccc(CN2CCSCC2)cc1C returned CYP2C9 inhib 14, sEH inh -10, sEH act 11, CYP2C9 act 0.9, CYP2C19 inh 38 and CYP2C19 activ 0.6.
Screening c1ccc(CSc2ncn(-c3ccccc3)n2)cc1 returned CYP2C9 inhib 79*, sEH inh 4, sEH act -4, CYP2C9 act 0.2, CYP2C19 inh 85* and CYP2C19 activ 0.1.
CC(=O)C1=C(C)Nc2ncnn2C1c1ccc(Cl)cc1 (stereo not drawn) was read as CYP2C9 inhib 59*, sEH inh 11, sEH act -9, CYP2C9 act 0.4, CYP2C19 inh 64* and CYP2C19 activ 0.4.
Screening CCOc1ccc(S(=O)(=O)N2CCN(S(=O)(=O)c3ccc(OCC)cc3)C(C)C2)cc1 (stereo not drawn) returned CYP2C9 inhib 22, CYP2C9 act 0.8, CYP2C19 inh 19 and CYP2C19 activ 0.8.
Screening N#CCCN1CCN(S(=O)(=O)c2ccc(S(=O)(=O)NC3CCCC3)cc2)CC1 returned CYP2C9 inhib -23, sEH inh -9, sEH act 9, CYP2C9 act 1.2, CYP2C19 inh -2 and CYP2C19 activ 1.
Screening O=C(COC(=O)c1ccc(NS(=O)(=O)c2ccc3c(c2)OCCO3)cc1)NCC1CCCO1 (stereo not drawn) returned CYP2C9 inhib 83*, sEH inh 13, sEH act -13, CYP2C9 act 0.2, CYP2C19 inh 37 and CYP2C19 activ 0.6.
For O=C(COC(=O)Cc1ccc(S(=O)(=O)N2CCOCC2)s1)NCCc1ccccc1 the results were CYP2C9 inhib 60*, sEH inh 21, sEH act -19, CYP2C9 act 0.4, CYP2C19 inh 33 and CYP2C19 activ 0.7.
For O=C(C1COc2ccccc2O1)N1CCN(c2ccccc2)CC1 (stereo not drawn) the results were CYP2C9 inhib 75*, CYP2C9 act 0.3, CYP2C19 inh 85* and CYP2C19 activ 0.1.
`c1nc(N2CCN(Cc3ccc4c(c3)OCO4)CC2)c2[nH]cnc2n1` gave CYP2C9 inhib -7, CYP2C9 act 1.1, CYP2C19 inh -3 and CYP2C19 activ 1.
`Cn1nc(C(=O)Nc2nc3ccc(S(C)(=O)=O)cc3s2)ccc1=O` gave CYP2C9 inhib 26, sEH inh -7, sEH act 9, CYP2C9 act 0.7, CYP2C19 inh -6 and CYP2C19 activ 1.1.
`Oc1ccc(CN2CCc3ccccc3C2)c2cccnc12` gave CYP2C9 inhib -30, sEH inh -8, sEH act 5, CYP2C9 act 1.3, CYP2C19 inh 0 and CYP2C19 activ 1.
Screening CCOc1nc(NCCN2CCOCC2)nc(NC(C)C)n1 returned sEH inh -1 and sEH act 6.
For Cc1ccc(NCCC(=O)c2ccc(Cl)cc2)cc1 the results were CYP2C9 inhib 28, sEH inh 10, sEH act -10, CYP2C9 act 0.7, CYP2C19 inh 83* and CYP2C19 activ 0.2.
Cc1noc(C)c1CSc1nc2ccccc2nc1NS(=O)(=O)c1ccc(Cl)cc1 was read as CYP2C9 inhib 87*, sEH inh -1, sEH act 1, CYP2C9 act 0.1, CYP2C19 inh 4 and CYP2C19 activ 1.
For Cc1c(OCc2ccc(C(=O)O)o2)ccc2c3c(c(=O)oc12)CCC3 the results were CYP2C9 inhib 16, sEH inh 44, sEH act -44, CYP2C9 act 0.8, CYP2C19 inh -8 and CYP2C19 activ 1.1.
`CCOC(=O)C1=C(c2ccccc2)N=C2SCC(=O)N2C1c1ccc(OCC)c(OCC)c1` (stereo not drawn) gave CYP2C9 inhib 18, sEH inh -1, sEH act 2, CYP2C9 act 0.8, CYP2C19 inh 0 and CYP2C19 activ 1.
`O=C(Nc1cccc(F)c1)c1ccc(S(=O)(=O)NCC2CCCO2)cc1` (stereo not drawn) gave CYP2C9 inhib 56*, CYP2C9 act 0.4, CYP2C19 inh 35 and CYP2C19 activ 0.7.
Screening COC(=O)C1=C(C(=O)OC)SC2(S1)C(C(=O)OC)=C(C(=O)OC)SC1=C2c2cc(C)cc(C)c2NC1(C)C returned CYP2C9 inhib 79*, sEH inh 9, sEH act -7, CYP2C9 act 0.2, CYP2C19 inh 67* and CYP2C19 activ 0.3.
`Cn1c(=O)c2c(nc(CN3CCC(C(N)=O)CC3)n2CCc2ccccc2)n(C)c1=O` gave CYP2C9 inhib -14, sEH inh 0, sEH act -1, CYP2C9 act 1.1, CYP2C19 inh -14 and CYP2C19 activ 1.1.
Screening Cc1nc(-c2cccnc2)sc1C(N)=O returned CYP2C9 inhib -3, sEH inh -7, sEH act 9, CYP2C9 act 1, CYP2C19 inh 16 and CYP2C19 activ 0.8.
For CCCc1cc2c(cc1NS(=O)(=O)c1ccc(CCNC(C)=O)cc1)OCO2 the results were CYP2C9 inhib 40, sEH inh -4, sEH act 6, CYP2C9 act 0.6, CYP2C19 inh 78* and CYP2C19 activ 0.2.
`CCOc1cc(C)c(C(C)C)cc1S(=O)(=O)N1CCN(C)CC1` gave CYP2C9 inhib -48, sEH inh 8, sEH act -2, CYP2C9 act 1.5, CYP2C19 inh -11 and CYP2C19 activ 1.1.
Screening CCc1nn(-c2ccccc2)c2c1-c1cc(OC)c(OC)cc1C1(N2)C(=O)Nc2ccccc21 (stereo not drawn) returned CYP2C9 inhib 82*, sEH inh -7, sEH act 10, CYP2C9 act 0.2, CYP2C19 inh 19 and CYP2C19 activ 0.8.
Cc1c(C=O)c2ccccc2n1CC(=O)N1CCc2ccccc2C1 was read as sEH inh 16 and sEH act -16.
Cc1cc(C(=O)N2CCCCCC2)cs1 was read as CYP2C9 inhib -7, sEH inh 0, sEH act -2, CYP2C9 act 1.1, CYP2C19 inh 58* and CYP2C19 activ 0.4.
C=C(C)Cn1c(N2CCC(Cc3ccccc3)CC2)nc2c1c(=O)[nH]c(=O)n2C was read as sEH inh 0 and sEH act 4.
Screening Cc1cc(C)n2nc3nc4c(cc3c2n1)CCCC4 returned CYP2C9 inhib 9, sEH inh 6, sEH act -6, CYP2C9 act 0.9, CYP2C19 inh -7 and CYP2C19 activ 1.1.
